# Data published in PubChem BioAssay AID1578 (Sanford-Burnham Center for Chemical Genomics, 2009).
# In all, about 290,000 compounds went through this assay and about 3,000 (1%) were called active. The sample as a whole holds a higher share of actives than the screen did. Values without a mark were called inactive. No stated cut-off is given here; in the data, active means inhibition mostly above about 36% (no sharp cut-off); inactive means mostly below about 34%.
# Assay: NOD1 signaling inhibitors, primary screen, cell-based, luminescence, uHTS (AID 1578);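 further: HEK-293T reporter cells stimulated with the NOD1 agonist gamma-tri-DAP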
# Conditions: NOD1-driven NF-kB luciferase reporter cells, at 4 µM, hits give high values
row,Compound,inhibition
1,COc1ccc(C(=O)N(C)Cc2ccccc2)cc1Br,-39.1%
2,COc1ccc(-c2cc(-c3ccccc3)nc(Cl)n2)cc1OC,12%
3,COc1ccccc1CC(=O)NC1CC1,-10.2%
4,Cc1c(C(=O)N2CCOCC2)sc(NC(=O)c2ccc([N+](=O)[O-])cc2)c1C#N,-2.6%
5,COc1ccc(C(O)(C(C)C)C(CN2CCOCC2)c2ccccc2)cc1 (stereo not given),5.4%
6,Cc1nn(-c2ccccc2)c2c1C(c1ccc(O)c(O)c1)N1C(=N2)C(Nc2ccccc2)=Nc2ccccc21 (stereo not given),-2.4%
7,Cc1ccccc1S(=O)(=O)Cc1ccc(C(=O)NCCCN2CCN(C)CC2)o1,-8.5%
8,Cc1ccc(C(O)c2nc3ccccc3n2C)cc1 (stereo not given),-7.9%
9,O=C(C#Cc1cccc([N+](=O)[O-])c1)c1ccccc1,55.8%
10,CSc1ccccc1NC(=O)c1ccc(CN2CCOCC2)cc1,-18.3%
11,CCOC(=O)c1ccc(NC(=S)NCCc2ccccc2)cc1,0.7%
12,COc1ccc(C(=O)O/N=C2\CCCc3nonc32)cc1,-0.9%
13,COc1ccc(OC)c(/C=C/C(=O)N2C(=O)c3cccc(N)c3C2=O)c1,88.6% (active)
14,Cc1cc(C(=O)CSc2nnc(-c3ccco3)o2)c(C)n1CC1COc2ccccc2O1 (stereo not given),43.4%
15,O=C(C1COc2ccccc2O1)N1CCc2ccccc21 (stereo not given),-44.3%
16,CC(=O)c1cc2c(cc1NC(=O)CCn1cccc1)OCO2,5%
17,O=c1c2ccccc2cnn1-c1ccc(Cl)cc1,-102%
18,O=C(Cn1c(=O)oc2cc(S(=O)(=O)N3CCCC3)ccc21)Nc1ccc(C(F)(F)F)cc1,8.8%
19,COCc1[nH]nc2c1C(c1cccc(OC)c1)C(C#N)=C(N)O2 (stereo not given),4.9%
20,c1ccc(-c2noc(-c3ccncc3)n2)nc1,-30.8%

row,Compound,inhibition
1,CCO[C@H]1OC(C(=O)N2CCN(C)CC2)=C[C@@H](C)[C@@H]1CCCO,-35.3%
2,CN(C)CCCNc1ncnc2scc(-c3ccccc3)c12,-40.3%
3,Fc1ccc(CNCC2CCCO2)cc1 (stereo not given),2.2%
4,CS(=O)(=O)N(CC(=O)N1CCCCC1)C1CCCCC1,9.1%
5,CC(=O)Nc1ncnc2c1c(-c1ccc(Cl)cc1)nn2C(C)(C)C,39.6%
6,O=C1c2ccccc2C(=O)N1c1ncc(Cc2ccc(Cl)cc2)s1,25.4%
7,CCOC(=O)c1ccc(NS(=O)C23CC4CC(CC(C4)C2)C3)cc1 (stereo not given),-39.1%
8,COc1cccc2cc(-c3cc(=O)oc4cc(C)c(OCC(C)=O)cc34)oc12,71.3% (active)
9,CN(C)c1ccc(/C=C/c2cc[n+](C)cc2)cc1,25%
10,C[C@]12CC(O)C3C(CCC4=CC(=O)CC[C@@]43C)C1CCC2c1csc(-c2ccccc2)n1 (stereo not given in full),15.3%
11,O=C(O)CCc1ccc(-c2ccc(Br)cc2)n1Cc1ccco1,-8.6%
12,CN(C)C(=O)c1cc(C(=O)c2ccc(C(F)(F)F)cc2F)c[nH]1,21.8%
13,O=C(NNS(=O)(=O)c1ccc(F)cc1)C1CC(c2cccnc2)=NO1 (stereo not given),51% (active)
14,O=C(NCc1ccccc1)c1cc[n+](CC(=O)c2cccs2)cc1,3.5%
15,Cc1ccc(C(=O)Cn2c(C)cc(C)c(C#N)c2=O)cc1,-3.5%
16,CCc1nnc(NC(=O)CC23CC4CC(CC(Br)(C4)C2)C3)s1,-2.7%
17,O=S1(=O)CCOCCCN1Cc1ccccc1,-16.6%
18,CCOc1ccc(OCC)c(S(=O)(=O)NCc2cccnc2)c1,-17.5%
19,CC1Sc2ccc(S(=O)(=O)N3CCC(C(=O)Nc4cccc(Cl)c4)CC3)cc2NC1=O (stereo not given),7.5%
20,O=C(NC(=S)N1CCN(Cc2ccc3c(c2)OCO3)CC1)c1ccc(Cl)cc1,-3.6%

row,Compound,inhibition
1,O=C(Nc1ccc(Cl)c(Cl)c1)Nc1nnc(CSc2ccccc2)s1,74.5% (active)
2,Nc1ccc(-c2cc3ccccc3oc2=O)cc1,63.5% (active)
3,CN1CCN(c2nc3ccccc3nc2C(C#N)C(=O)OC2CCCCC2)CC1 (stereo not given),11.4%
4,Cc1ccc(Nc2nc(CSc3nnc(-c4cccnc4)n3-c3ccccc3C)cs2)cc1,87% (active)
5,Cc1cc(NC(=O)CSc2cn(CCNC(=O)c3ccccc3)c3ccccc23)no1,11.3%
6,COCCNC(=O)Cn1ccc2cc(S(=O)(=O)N3CCCCCC3)ccc21,-9.2%
7,COc1ccccc1Oc1ccnc2cc(Cl)ccc12,27.5%
8,Cc1c(CCC(=O)NCCC(=O)O)c(=O)oc2cc3occ(-c4ccccc4)c3cc12,-7.4%
9,c1ccn2cc(-c3ccc4c(c3)OCCO4)nc2c1,45.8% (active)
10,CCOC(=O)c1c(-c2ccccc2)csc1N1C(=O)Nc2ccccc2N1O,-27.8%
11,BrC(=C\c1ccccc1)/C=N/n1cnnc1,66.7% (active)
12,O=C(CCc1nnc(CCCCc2ccccc2)o1)NCCn1cccn1,-24.1%
13,COc1cc(/C=c2\sc3nc(-c4ccncc4)nn3c2=O)ccc1OC(C)=O,-18.6%
14,O=C(O)CCN1C(=O)c2ccc(Oc3ccc([N+](=O)[O-])cc3)cc2C1=O,-1.1%
15,COCCCNC(=O)C(=O)Nc1cc2c3c(c1)CCC(=O)N3CCC2,19.6%
16,CC(c1ccco1)N(C(=O)C12CC3(C)CC(C)(CC(C)(C3)C1)C2)c1ccccn1 (stereo not given),-2%
17,O=C1c2ccccc2C(=O)N1CCCC(=O)N1CCCc2ccccc21,-23.6%
18,CC(C)(C)C1=C(C#N)C(c2cccnc2)C(C#N)=C(N)O1 (stereo not given),19.8%
19,O=C(CSc1ncnc2[nH]ncc12)Nc1nc(-c2ccc(F)c(F)c2)cs1,46% (active)
20,N#CCCN(C(=O)COc1ccc(Cl)cc1Cl)c1ccccc1,-24.1%
